# Over roughly 25,000 sequences, “ln(normalized median fluorescence intensity)” has its median near 6.7; the highest 2% begin near 10. Many of the other results were omitted from the sample, so the highest values are more common in it than they were.
# Test system: PfHDP1 homeodomain (GST-tagged)
# Assay: gcPBM binding intensity (ln(normalized median fluorescence intensity)); higher = stronger DNA binding
# In short: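 Binding of GST-tagged P. falciparum DNA-binding domains, expressed in E. coli and used at about 25 μg on average, was carried out for 1 h in 1× PBS containing 1% milk, 0.2 mg/ml BSA, 0.5% salmon testes DNA and 0.03% Triton X-100. The target was an Agilent 4 × 180k array of primer-extended double-stranded 36-bp intergenic genomic probes plus negative controls, read with Alexa488 anti-GST antibody at 488 nm. Binding intensity is the highest Masliner-normalised natural-log median intensity across replicate spots of either probe orientation.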
row,Sequence,gcPBM binding intensity (ln)
1,ACTATCATTTTTTTAACACACAAAAAAAATAAAATA [CACACA_site3519],6.44
2,AACAACAACTAATATGCACACATTTAAAAACAAAAT [CACACA_site2440],9.7
3,TATATCTTACTTTTTGCACACACTAATATTATTGTT [CACACA_site1640],10.1
4,ACCTATTTCAAACACACACACACACTAGCAAACATA [CACACA_site4695],7.26
5,TTCCAAAAAATTATTACACACATATGAGCACATATA [CACACA_site4543],9.16
6,TATTTATATGTATATACATGCACATATATATGAAAC [TGCATGCA_site1005],8.8
7,ATCATTTGCTCACGCACACACACATAAAAAGAAAAA [CACACA_site4349],9.55
8,ATATTTTCAGTTCTCCATTATGTTCCCATTATTTTT [CACACA_negctrl_site990],7.03
9,TTTTTTTTCTATGTGGTGCACATTATTTTTTTTTTT,9.27
10,TTTTCATTTTTCTTTACACACATATATTTATTTATA [CACACA_site7119],7.15
11,CAGAATAATTTTATCGGTACACACTGTATGCATAAT [XGTACX_site736],6.88
12,AATATAAAAATGCACACACACAAAAAAAAAAAAAAA [CACACA_site6546],9.21
13,TAGTAAAAACCAAAATGTACATGTGCCATTTTTTTA [XGTACX_site2630],6.15
14,ATTTTTTAAAAAGTAACACACACTCTTATAAATAAC [CACACA_site7668],6.7
15,AAAAGAAGATAATACAGTACAGAATAATATAAAATA [XGTACX_site5962],6.51
16,AGTACATTATAGAATACACACCTATATATATATATA [CACACA_site4447],9.29
17,ATTATGCACAGACACACACACACACTACTAAAAAAT [CACACA_site7252],11.1
18,TTTCTAATTCTTAGTGGTACACAGTTCTGCTGATAT [XGTACX_site2391],6.09
19,ACATTAAAAAATTGTTTGCACTATATAAAATATTAA [GTGCAC_site9728],8.82
20,AAAAATAAAGGGTGTGCACACAAAAATATATATATA [CACACA_site1727],10.7
21,AAATATTACATTTGTTAAATAATATGTTATACATAA [XGTACX_negctrl_site484],5.89
22,TTGTTCTTTTGAAAGGTGCAAAAGAAAAATAATTAA,9.53
23,ATTAAGTACTAAAAAGTGCAGTTCGGTACTGTGCTT [GTGCAC_site9755],6.42
24,ATTTTAAATTTATCTGTGCACAGTATTATATAAGCA [GTGCAC_site9806],10.8

row,Sequence,gcPBM binding intensity (ln)
1,ATATATATATAATAAGTGCAAAAAAAAGAAAAAAAT,9.3
2,AAATATTATAATAATTGTACTATATATACAGTTATT [XGTACX_site1963],6.39
3,TTCATTCAAATTAACGTGCACATTATTAGTAAAAAC,10.7
4,TTCTTACACGTTTGCACACTAAAATATATATATATA [CACACA_site434],10.7
5,ATTATGAAATATCGTGCACACACGAATAATATAAGA [CACACA_site1294],9.49
6,ATGTCTAATTTTGATGCACACTTTTGTGCAATTAAA [CACACA_site5589],11
7,TATATTATATATATATGTACATATGGCAAAACATTA [XGTACX_site7958],7.12
8,TTTTTATATTTTTGCACACATTCTTTACTCTTCAAA [CACACA_site2210],10.4
9,AAAAAAAAAAAACACACACACACATACACATACATA [CACACA_site2858],6.83
10,AATGCTATCATTAATGCACACATTTAAACTTAATAT [CACACA_site5878],10.6
11,AATATTTTATTTTGGGTGCAAAAGAATATTATTTCA,9.49
12,ATGAATCCTTAATATGAACACACAAATATATTACAC [CACACA_site7943],6.7
13,TATATATAATATTGCACACAAAATTAAAAGTAAATA [CACACA_site19],10.3
14,ACCAATAAATATTTGGTGCATACATATATATATATA,10.5
15,TTTATTTTTGAAGTTGCACACACAAAAATAAAAAGT [CACACA_site8030],8.92
16,CCATGTCAAACATTTGCACACAAAAAAATAAAAATT [CACACA_site4546],9.71
17,TTAATTATCCATTTTGCACACATTTTAAAACATGAA [CACACA_site189],10.7
18,AATGAGAAGGACTGCACACTAAAATGGAAGGAGAAA [CACACA_site1575],6.97
19,ACATTAACATTGTTGGTGCAAAATTAATATGTTTTT [GTGCAC_site9673],10.7
20,TATATGAAATATTATGCACACAATATATAATATGAT [CACACA_site936],10.2
21,TATTTATTTTTTTTTGTGCACTTAATATAATCTTAC,9.51
22,TATATATATATATATGTGCACATATTTATATGTTTT,10.3
23,TTATATAAAGAATGTACACACAGAAATGCACCCACA [CACACA_site2282],9.38
24,AAAGGTTTGCGTTGTGTGCACAAAATAAATATATAA,10.6

row,Sequence,gcPBM binding intensity (ln)
1,AAAAAAAAAAAGCACACACACATATGAGTATATATA [CACACA_site4683],6.91
2,TTTATATATAAATATATATATATATATATATATATA [TGCATGCA_negctrl_site121],9.28
3,CTACTTAATATTTGTACACACATATTTAACCTACTA [CACACA_site5725],7.02
4,ATAATATTTTAATGCACACACACAAAAAAAAAAAAA [CACACA_site2891],9.96
5,CCATTAAGACACATTGCACACGTGCACCCATAGAAA [CACACA_site4388],10.2
6,ACATATAAATGATATGTACACACATTTATATATATA [CACACA_site9152],7.4
7,TTTTTTTTTTTTTATTGTACTTATTTTTTTATGTTT [XGTACX_site7725],5.96
8,AAAATTATAAATCTTGCACACAAAAAAAATAATAAA [CACACA_site8771],8.27
9,ATAATTTCATAATACGTGCACATAATATATAAAAAA,10.9
10,GAGAAATGGGGACACACACACATATTATATATATAT [CACACA_site4943],8.53
11,CCATATCTTTTTTGCACACACTACAATAAAACAAAA [CACACA_site4995],10.6
12,TATACTTGTAAATGCACACATAAGATGCGACTAATG [CACACA_site2118],9.37
13,AACCATTTTAAATATGCACACAGATGCACTAACACA [CACACA_site8565],10.5
14,TTAAACTTGTTTTGGATGCACTATATAATTCATTTT [GTGCAC_site9549],7.2
15,GTATTATATTTCAACTGTACGTAAAACTATTAAAAT [XGTACX_site3679],6.55
16,TATGCACACAATATATGTACTTATATATTTTAAAAA [XGTACX_site5482],9.96
17,TGTATTAAAAATTTGGTGCAACTTTTACATAATAAT,10.8
18,ACATATTAAATATGAGTGCAATATATATATATATAA,9.25
19,ATAAAAAAAAATATTTGTACACATATTTATATATTA [XGTACX_site8147],6.56
20,TAAAAAATTAATAAAGTGCATAAATATTACAATATT,7.68
21,TTGTGTTATCCTTTTTTAGATCAACTATTTTTATTC [CACACA_negctrl_site145],6.32
22,TTTATTTTATCATTTGCACACGCACCCAGACATAAA [CACACA_site4347],10.6
23,AATATTTTTTTTTAAACATGCATATTTGCATTACCC [TGCATGCA_site437],8.67
24,GTGCATATATGATATACACACAATATAATAGTATGT [CACACA_site2460],7.18

row,Sequence,gcPBM binding intensity (ln)
1,ATATTAAGTTTTATTACACACTCTCAATTTTTATTT [CACACA_site4206],6.63
2,TTATAATATATATACAGTACATATATAAAATAATAT [XGTACX_site5917],6.5
3,GACTCATTAAGGATTATTCCTAATGATCAAAAGAAC [CACACA_negctrl_site515],6.54
4,ATTAAATTTCCTTGAGTGCACATTTTGTTAAAATAT,9.29
5,ATCGCGAAGTAGCATTCACACACAGCAAAATATATA [CACACA_site9162],6.65
6,CTTAAAATATATTTAGTGCATATACTAATATATTAT,8.9
7,TCACTATAATAATTTACACACATTTTAAGAAAATGT [CACACA_site3530],6.61
8,AATACAAAAAAAGGTACACACATAATATATTTATTA [CACACA_site2628],6.46
9,TTGAACTCTCTTACGCGTACGTGTTATTATGAAAAT [XGTACX_site6265],6.73
10,GAAAATAAAATAAATGCATGTAAATTTAATGTAATG [TGCATGCA_site996],6.88
11,AAAAAAAAAAAAAGCACACACACATATGCGTATATA [CACACA_site953],6.43
12,AAAAAAATGAAACACACACACACATATATATATATA [CACACA_site1043],9.32
13,AACATTTTAAAACAGACACACACCAAAAAAAAAAAA [CACACA_site257],6.26
14,ATATAAATACGGTGTGCACACACATAATATATATAT [CACACA_site2271],11.1
15,TTTTTGTTACCTATTGTGCACTTCATATAAATTAAA,10.9
16,AAATAAAATTTTATGTGTACGCAAAAAGTTGTAAGC [XGTACX_site8911],7.29
17,TATATATTTCGGTGTGCACACTTTTTATTTTTATCC [CACACA_site1726],10.7
18,TATTTTTGTATATATTTATTCTTATTTTACAGGAAA [TGCATGCA_negctrl_site472],6.22
19,TTATGTTATATAAAAAGTACAAATTTTTTTTAATTA [XGTACX_site3435],5.94
20,AATTTTTGTTACAAGATGCACTTAATTTTTCTAAAT,7.92
21,ATATATATATTTATAGTGCATTTATATTAAAATATC [GTGCAC_site9818],8.5

# From the supplement of paper PMC11417369
